Assay results taken from paper PMC7862700, “An all-to-all approach to the identification of sequence-specific readers for epigenetic DNA modifications on cytosine”.

How the values were obtained:
Test in all cases: DAPPL (digital affinity profiling via proximity ligation, sequencing); 10 mM Tris-HCl pH 7.5, 50 mM NaCl, 1 mM DTT, 4% glycerol, room temperature, 30 min; GST-TFs on glutathione beads, 16-mer random dsDNA library, 0.1% formaldehyde crosslink after washing; high values mean tight binding
FLI1 = target: T1, FLI1 (Homo sapiens, UniProt Q01543 1-452); conditions: protein: recombinant; tags: N-terminal GST; dsDNA, one strand shown
T1 sequence: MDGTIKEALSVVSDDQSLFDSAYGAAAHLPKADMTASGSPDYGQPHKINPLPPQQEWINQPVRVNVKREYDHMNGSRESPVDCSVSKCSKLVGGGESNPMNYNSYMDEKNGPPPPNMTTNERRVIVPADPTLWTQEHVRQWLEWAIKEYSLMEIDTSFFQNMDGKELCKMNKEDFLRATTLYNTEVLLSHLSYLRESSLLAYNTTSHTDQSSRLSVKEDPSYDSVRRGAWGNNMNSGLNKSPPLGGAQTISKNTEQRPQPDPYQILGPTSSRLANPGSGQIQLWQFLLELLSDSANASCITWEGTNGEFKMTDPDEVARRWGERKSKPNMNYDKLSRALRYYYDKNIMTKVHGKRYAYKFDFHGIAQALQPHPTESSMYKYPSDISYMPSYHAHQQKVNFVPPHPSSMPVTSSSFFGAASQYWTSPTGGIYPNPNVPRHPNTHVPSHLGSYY
Procedure, shortened: (§1)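 After expression in yeast as GST fusions, human transcription factors were bound to glutathione beads, DNA-barcoded and mixed with a tag-only sample. The pools were incubated with 200 nmole of a 16-mer random double-stranded DNA library in Tris/NaCl/DTT/glycerol buffer (30 min, room temperature), washed and crosslinked with 0.1% formaldehyde. Proximity ligation with BsaI/T4 ligase ran for 1 h at 37 °C, before PCR amplification and sequencing on an Illumina NextSeq500. Binding signal is a hexamer's read frequency for a factor divided by its frequency for the tag-only sample.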

ELK1 = target: T2, ELK1 (Homo sapiens, UniProt P19419 1-428); conditions: protein: recombinant; tags: N-terminal GST; dsDNA, one strand shown
T2 sequence: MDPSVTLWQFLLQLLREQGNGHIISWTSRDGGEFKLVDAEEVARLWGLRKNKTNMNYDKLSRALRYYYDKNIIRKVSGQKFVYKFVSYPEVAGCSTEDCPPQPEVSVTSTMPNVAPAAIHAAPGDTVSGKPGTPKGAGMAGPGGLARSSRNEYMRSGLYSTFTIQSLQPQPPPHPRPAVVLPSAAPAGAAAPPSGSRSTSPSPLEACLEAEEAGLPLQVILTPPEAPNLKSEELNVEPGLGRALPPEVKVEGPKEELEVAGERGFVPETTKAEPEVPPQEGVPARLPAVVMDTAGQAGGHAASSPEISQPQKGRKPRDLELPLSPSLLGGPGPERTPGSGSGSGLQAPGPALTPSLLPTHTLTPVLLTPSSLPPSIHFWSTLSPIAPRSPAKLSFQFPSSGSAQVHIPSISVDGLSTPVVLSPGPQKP
Procedure, shortened: as §1

GABPA = target: T3, GABPA (Homo sapiens, UniProt Q06546 1-454); conditions: protein: recombinant; tags: N-terminal GST; dsDNA, one strand shown
T3 sequence: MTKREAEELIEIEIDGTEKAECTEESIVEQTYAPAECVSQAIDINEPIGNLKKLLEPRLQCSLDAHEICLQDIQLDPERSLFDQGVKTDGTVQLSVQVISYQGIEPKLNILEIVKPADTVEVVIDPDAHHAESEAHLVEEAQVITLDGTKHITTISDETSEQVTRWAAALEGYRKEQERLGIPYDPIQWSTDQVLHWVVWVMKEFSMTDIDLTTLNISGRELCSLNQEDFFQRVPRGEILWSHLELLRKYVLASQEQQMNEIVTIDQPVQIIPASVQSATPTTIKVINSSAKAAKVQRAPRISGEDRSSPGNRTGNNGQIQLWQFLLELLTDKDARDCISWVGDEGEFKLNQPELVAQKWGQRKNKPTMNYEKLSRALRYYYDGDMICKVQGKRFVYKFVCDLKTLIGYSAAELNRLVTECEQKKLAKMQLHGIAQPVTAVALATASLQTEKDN
Procedure, shortened: as §1

ERG = target: T4, ERG (Homo sapiens, UniProt P11308 1-479); conditions: protein: recombinant; tags: N-terminal GST; dsDNA, one strand shown
T4 sequence: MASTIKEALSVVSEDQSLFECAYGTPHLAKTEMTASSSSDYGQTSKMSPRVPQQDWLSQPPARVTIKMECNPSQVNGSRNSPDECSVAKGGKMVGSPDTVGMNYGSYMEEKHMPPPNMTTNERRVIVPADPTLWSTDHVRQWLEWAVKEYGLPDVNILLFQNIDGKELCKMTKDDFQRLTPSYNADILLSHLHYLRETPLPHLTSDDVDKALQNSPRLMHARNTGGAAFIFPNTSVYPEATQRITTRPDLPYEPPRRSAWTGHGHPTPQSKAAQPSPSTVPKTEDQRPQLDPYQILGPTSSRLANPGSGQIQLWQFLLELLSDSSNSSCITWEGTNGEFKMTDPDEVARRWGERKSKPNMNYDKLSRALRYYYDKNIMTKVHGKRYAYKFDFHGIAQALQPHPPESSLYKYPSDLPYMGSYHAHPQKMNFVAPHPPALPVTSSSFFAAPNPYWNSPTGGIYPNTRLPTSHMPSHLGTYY
Procedure, shortened: as §1

ELF1 = ELF1 (Homo sapiens, UniProt P32519 1-619); conditions: protein: recombinant; tags: N-terminal GST; dsDNA, one strand shown
Procedure, shortened: as §1

EHF = target: T5, EHF (Homo sapiens, UniProt Q9NZC4 1-300); conditions: protein: recombinant; tags: N-terminal GST; dsDNA, one strand shown
T5 sequence: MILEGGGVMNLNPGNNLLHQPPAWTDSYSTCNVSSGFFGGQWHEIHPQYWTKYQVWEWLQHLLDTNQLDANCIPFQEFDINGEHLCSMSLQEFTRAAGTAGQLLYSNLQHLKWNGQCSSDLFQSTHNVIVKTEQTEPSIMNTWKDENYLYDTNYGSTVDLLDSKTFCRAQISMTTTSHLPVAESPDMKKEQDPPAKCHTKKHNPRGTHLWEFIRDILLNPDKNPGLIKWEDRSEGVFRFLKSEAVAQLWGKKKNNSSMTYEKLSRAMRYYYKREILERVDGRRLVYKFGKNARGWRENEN
Procedure, shortened: as §1

SPI1 = SPI1 (Homo sapiens, UniProt P17947 1-270); conditions: protein: recombinant; tags: N-terminal GST; dsDNA, one strand shown
Procedure, shortened: as §1

SPIB = SPIB (Homo sapiens, UniProt Q01892 1-262); conditions: protein: recombinant; tags: N-terminal GST; dsDNA, one strand shown
Procedure, shortened: as §1

ELK3 = target: T6, ELK3 (Homo sapiens, UniProt P41970 1-407); conditions: protein: recombinant; tags: N-terminal GST; dsDNA, one strand shown
T6 sequence: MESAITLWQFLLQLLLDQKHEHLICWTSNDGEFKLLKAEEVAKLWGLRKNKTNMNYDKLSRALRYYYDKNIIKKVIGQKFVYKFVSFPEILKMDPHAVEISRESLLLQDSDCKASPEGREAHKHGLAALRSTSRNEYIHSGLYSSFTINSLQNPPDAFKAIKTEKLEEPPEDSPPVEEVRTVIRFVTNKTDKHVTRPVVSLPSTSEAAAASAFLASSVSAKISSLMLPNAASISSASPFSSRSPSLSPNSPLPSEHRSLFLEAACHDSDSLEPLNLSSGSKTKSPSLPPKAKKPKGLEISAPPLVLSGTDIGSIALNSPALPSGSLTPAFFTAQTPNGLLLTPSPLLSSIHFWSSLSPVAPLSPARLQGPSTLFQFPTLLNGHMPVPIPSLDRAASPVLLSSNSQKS
Procedure, shortened: as §1

FEV = target: T7, FEV (Homo sapiens, UniProt Q99581 1-238); conditions: protein: recombinant; tags: N-terminal GST; dsDNA, one strand shown
T7 sequence: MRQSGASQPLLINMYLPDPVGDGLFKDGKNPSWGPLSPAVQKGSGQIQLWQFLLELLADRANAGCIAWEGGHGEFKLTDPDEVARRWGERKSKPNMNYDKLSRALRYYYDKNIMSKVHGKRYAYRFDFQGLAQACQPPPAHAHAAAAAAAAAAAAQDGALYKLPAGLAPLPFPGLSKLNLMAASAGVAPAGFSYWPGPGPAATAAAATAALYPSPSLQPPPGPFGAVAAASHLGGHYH
Procedure, shortened: as §1

ETV5 = ETV5 (Homo sapiens, UniProt P41161 1-510); conditions: protein: recombinant; tags: N-terminal GST; dsDNA, one strand shown
Procedure, shortened: as §1

HSF1 = HSF1 (Homo sapiens, UniProt Q00613 1-529); conditions: protein: recombinant; tags: N-terminal GST; chain copies: 3; dsDNA, one strand shown
Procedure, shortened: as §1

SPIC = target: T8, SPIC (Homo sapiens, UniProt Q8N5J4 1-248); conditions: protein: recombinant; tags: N-terminal GST; dsDNA, one strand shown
T8 sequence: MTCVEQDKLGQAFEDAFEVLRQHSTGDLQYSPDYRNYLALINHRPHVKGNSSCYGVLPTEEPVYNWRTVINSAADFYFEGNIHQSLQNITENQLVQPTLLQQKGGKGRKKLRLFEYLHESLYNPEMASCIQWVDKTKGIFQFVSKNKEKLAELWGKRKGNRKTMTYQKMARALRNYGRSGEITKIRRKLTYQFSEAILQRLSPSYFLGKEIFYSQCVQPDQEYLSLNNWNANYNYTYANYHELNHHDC
Procedure, shortened: as §1

ELF4 = ELF4 (Homo sapiens, UniProt Q99607 1-663); conditions: protein: recombinant; tags: N-terminal GST; dsDNA, one strand shown
Procedure, shortened: as §1

ELK4 = target: T9, ELK4 (Homo sapiens, UniProt P28324-2 1-405); conditions: protein: recombinant; tags: N-terminal GST; dsDNA, one strand shown
T9 sequence: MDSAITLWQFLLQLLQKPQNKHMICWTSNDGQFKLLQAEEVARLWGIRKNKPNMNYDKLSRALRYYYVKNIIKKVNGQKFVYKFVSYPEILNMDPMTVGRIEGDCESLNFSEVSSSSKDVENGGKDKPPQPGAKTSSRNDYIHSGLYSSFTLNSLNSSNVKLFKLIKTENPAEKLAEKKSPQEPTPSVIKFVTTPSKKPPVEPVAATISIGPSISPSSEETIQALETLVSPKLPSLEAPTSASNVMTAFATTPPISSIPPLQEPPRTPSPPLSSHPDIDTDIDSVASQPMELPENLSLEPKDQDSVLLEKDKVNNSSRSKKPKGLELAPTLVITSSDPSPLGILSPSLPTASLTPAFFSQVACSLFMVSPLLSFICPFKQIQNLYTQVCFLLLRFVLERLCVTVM
Procedure, shortened: as §1

ETV2 = target: T10, ETV2 (Homo sapiens, UniProt O00321 1-342); conditions: protein: recombinant; tags: N-terminal GST; dsDNA, one strand shown
T10 sequence: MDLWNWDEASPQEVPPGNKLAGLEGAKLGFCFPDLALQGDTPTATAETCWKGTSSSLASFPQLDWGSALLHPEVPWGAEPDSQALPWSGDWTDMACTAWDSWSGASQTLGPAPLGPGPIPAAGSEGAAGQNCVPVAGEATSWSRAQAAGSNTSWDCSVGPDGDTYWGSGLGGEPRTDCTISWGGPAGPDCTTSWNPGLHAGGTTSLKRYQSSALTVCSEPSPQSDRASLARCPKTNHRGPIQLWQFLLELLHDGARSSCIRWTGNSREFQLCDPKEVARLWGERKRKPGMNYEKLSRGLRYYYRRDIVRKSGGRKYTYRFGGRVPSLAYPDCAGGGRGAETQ
Procedure, shortened: as §1

ELF3 = target: T11, ELF3 (Homo sapiens, UniProt P78545 1-371); conditions: protein: recombinant; tags: N-terminal GST; dsDNA, one strand shown
T11 sequence: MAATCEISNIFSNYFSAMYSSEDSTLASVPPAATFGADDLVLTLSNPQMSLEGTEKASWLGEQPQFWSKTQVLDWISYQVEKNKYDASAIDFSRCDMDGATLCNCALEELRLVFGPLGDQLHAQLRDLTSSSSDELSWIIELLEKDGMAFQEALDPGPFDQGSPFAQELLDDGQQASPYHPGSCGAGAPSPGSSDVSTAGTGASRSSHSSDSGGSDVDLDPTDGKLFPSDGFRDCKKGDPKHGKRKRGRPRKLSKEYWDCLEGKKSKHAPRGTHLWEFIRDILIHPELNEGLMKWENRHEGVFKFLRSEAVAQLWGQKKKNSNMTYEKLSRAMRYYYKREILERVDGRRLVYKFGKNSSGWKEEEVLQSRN
Procedure, shortened: as §1

CRX = CRX (Homo sapiens, UniProt O43186 1-299); conditions: protein: recombinant; tags: N-terminal GST; dsDNA, one strand shown
Procedure, shortened: as §1

ETV1 = ETV1 (Homo sapiens, UniProt P50549 1-477); conditions: protein: recombinant; tags: N-terminal GST; dsDNA, one strand shown
Procedure, shortened: as §1

Chain of ETV1 (P50549 whole entry): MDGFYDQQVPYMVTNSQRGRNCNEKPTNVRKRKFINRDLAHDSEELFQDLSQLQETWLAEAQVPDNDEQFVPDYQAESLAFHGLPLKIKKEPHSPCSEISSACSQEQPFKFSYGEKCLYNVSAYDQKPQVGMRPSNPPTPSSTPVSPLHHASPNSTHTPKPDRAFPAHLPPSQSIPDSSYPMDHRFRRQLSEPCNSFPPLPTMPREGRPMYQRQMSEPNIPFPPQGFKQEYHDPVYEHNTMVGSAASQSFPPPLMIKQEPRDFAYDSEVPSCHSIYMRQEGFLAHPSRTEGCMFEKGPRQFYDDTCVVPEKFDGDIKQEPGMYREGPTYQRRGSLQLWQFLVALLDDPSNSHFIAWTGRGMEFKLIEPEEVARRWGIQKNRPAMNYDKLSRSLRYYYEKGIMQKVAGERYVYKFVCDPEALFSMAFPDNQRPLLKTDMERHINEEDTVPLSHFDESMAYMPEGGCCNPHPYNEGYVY
Chain of CRX (O43186 whole entry): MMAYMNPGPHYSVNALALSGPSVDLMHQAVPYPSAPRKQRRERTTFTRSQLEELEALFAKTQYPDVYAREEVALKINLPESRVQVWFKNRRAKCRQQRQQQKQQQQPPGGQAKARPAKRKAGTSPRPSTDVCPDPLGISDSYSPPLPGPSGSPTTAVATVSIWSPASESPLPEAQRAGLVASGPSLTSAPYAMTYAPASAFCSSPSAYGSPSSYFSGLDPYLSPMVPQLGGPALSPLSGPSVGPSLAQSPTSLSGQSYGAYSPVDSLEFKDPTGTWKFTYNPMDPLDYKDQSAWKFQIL
Chain of ELF1 (P32519 whole entry): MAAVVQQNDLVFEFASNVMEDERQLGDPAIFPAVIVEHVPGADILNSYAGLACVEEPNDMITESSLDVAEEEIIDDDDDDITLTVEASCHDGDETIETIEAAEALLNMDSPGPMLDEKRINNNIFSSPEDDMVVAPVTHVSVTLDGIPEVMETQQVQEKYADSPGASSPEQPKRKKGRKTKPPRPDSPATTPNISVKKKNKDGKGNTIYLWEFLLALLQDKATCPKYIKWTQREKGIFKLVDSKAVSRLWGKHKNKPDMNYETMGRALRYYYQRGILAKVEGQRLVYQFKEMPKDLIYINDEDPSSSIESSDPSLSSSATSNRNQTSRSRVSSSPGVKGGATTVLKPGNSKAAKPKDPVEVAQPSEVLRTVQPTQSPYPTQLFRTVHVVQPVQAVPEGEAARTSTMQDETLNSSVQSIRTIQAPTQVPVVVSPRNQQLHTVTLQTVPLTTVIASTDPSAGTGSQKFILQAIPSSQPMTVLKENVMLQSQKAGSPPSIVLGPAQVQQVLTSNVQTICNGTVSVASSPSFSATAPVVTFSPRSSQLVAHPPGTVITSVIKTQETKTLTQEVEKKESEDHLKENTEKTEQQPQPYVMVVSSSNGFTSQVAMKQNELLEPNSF
Chain of ETV5 (P41161 whole entry): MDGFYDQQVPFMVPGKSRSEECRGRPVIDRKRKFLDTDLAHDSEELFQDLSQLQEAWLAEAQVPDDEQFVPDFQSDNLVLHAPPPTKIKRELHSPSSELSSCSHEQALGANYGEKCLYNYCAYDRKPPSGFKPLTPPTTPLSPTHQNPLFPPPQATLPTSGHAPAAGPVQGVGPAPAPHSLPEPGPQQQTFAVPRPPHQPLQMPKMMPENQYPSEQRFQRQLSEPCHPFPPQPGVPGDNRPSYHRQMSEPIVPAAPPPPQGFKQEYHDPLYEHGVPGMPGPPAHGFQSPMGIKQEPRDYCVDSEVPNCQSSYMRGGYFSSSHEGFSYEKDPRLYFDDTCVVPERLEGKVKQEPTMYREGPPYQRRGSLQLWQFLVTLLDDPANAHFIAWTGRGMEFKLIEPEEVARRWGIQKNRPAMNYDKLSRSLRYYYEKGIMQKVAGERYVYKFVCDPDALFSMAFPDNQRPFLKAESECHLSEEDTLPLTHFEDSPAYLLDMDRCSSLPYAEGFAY
Chain of ELF4 (Q99607 whole entry): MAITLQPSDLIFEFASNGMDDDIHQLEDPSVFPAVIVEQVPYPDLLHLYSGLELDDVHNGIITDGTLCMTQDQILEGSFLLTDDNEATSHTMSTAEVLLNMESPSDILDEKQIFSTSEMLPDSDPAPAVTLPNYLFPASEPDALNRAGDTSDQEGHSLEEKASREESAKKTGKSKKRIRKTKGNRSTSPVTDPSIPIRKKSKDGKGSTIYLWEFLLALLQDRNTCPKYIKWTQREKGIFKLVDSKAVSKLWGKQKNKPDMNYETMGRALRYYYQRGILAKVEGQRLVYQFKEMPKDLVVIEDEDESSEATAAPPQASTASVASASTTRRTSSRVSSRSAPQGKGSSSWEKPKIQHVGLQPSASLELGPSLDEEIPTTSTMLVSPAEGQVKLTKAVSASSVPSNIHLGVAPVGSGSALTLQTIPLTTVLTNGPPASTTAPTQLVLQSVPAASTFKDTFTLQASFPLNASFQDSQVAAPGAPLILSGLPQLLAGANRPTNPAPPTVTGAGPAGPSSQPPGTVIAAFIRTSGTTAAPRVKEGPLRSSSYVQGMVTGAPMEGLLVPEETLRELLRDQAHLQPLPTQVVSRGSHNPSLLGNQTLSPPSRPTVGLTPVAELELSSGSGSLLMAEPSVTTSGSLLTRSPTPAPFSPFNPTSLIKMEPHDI
Chain of SPIB (Q01892 whole entry): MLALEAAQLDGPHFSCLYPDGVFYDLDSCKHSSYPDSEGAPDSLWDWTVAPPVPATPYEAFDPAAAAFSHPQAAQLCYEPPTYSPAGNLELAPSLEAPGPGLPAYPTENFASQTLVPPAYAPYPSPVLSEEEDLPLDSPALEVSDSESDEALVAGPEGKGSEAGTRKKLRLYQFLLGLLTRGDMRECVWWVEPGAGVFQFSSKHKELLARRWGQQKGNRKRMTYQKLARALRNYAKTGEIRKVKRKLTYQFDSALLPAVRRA
Chain of HSF1 (Q00613 whole entry): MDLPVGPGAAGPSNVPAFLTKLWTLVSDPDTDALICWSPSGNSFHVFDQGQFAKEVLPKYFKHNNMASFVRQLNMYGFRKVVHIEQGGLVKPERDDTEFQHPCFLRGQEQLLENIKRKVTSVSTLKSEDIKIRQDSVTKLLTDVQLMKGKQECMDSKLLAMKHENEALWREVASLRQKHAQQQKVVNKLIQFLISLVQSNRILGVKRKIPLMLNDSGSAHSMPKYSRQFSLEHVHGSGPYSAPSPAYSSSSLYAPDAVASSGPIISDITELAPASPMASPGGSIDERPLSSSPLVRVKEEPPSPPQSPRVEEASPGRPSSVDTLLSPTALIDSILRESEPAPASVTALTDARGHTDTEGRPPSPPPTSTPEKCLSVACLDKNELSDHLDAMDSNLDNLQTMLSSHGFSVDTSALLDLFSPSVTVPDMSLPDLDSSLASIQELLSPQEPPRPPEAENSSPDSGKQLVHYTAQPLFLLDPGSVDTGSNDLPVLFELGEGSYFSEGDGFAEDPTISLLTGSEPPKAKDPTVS

In the case of GTCTTA, the binding signal (FLI1) is reported as 1.1 fold enrichment (6-mer frequency, TF over GST control), the binding signal (ELK1) is reported as 1.14 fold enrichment (6-mer frequency, TF over GST control) and the binding signal (GABPA) is reported as 1.08 fold enrichment (6-mer frequency, TF over GST control). For the same sequence, the binding signal (ERG) was 1.06 fold enrichment (6-mer frequency, TF over GST control), the binding signal (ELF1) was 1.11 fold enrichment (6-mer frequency, TF over GST control) and the binding signal (EHF) was 1.08 fold enrichment (6-mer frequency, TF over GST control). For the same sequence, the binding signal (SPI1) was 1.14 fold enrichment (6-mer frequency, TF over GST control), the binding signal (SPIB) was 1.14 fold enrichment (6-mer frequency, TF over GST control) and the binding signal (ELK3) was 1.06 fold enrichment (6-mer frequency, TF over GST control). The binding signal (FEV) was 1.07 fold enrichment (6-mer frequency, TF over GST control), the binding signal (ETV5) was 1.14 fold enrichment (6-mer frequency, TF over GST control) and the binding signal (HSF1) was 1.35 fold enrichment (6-mer frequency, TF over GST control). For the same sequence, the binding signal (SPIC) was 1.07 fold enrichment (6-mer frequency, TF over GST control), the binding signal (ELF4) was 1.08 fold enrichment (6-mer frequency, TF over GST control) and the binding signal (ELK4) was 1.04 fold enrichment (6-mer frequency, TF over GST control). The binding signal (ETV2) was 1.14 fold enrichment (6-mer frequency, TF over GST control), the binding signal (ELF3) was 1.16 fold enrichment (6-mer frequency, TF over GST control) and the binding signal (CRX) was 1.94 fold enrichment (6-mer frequency, TF over GST control). The binding signal (ETV1) was 1.15 fold enrichment (6-mer frequency, TF over GST control).
